The supplement of paper PMC6555819

Tests used:
Experiment in all cases: PBM binding z-score (relative to random genomic background probes); higher = stronger binding; sequences stand for … in GC…GCGATTGACAGCGTAGAATGAAGG
[1] = system: FXR:RXRa (NR concentration 270 nM, RXRa partner concentration 90 nM)
Procedure, shortened: (§1)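 For binding z-scores, the reference was random background probes on custom Agilent 4×180K protein-binding microarrays. These arrays were incubated 1 h with ligand-free nuclear receptor dimers in PBS pH 7.4, 2% milk, 0.02% Triton X-100, 1 mM DTT, 0.2 mg/mL BSA and 0.4 mg/ml salmon testes DNA. Fluorescence was scanned after antibody detection of each partner (one per run) and regression-normalized.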

[2] = system: LXRa:RXRa (NR concentration 270 nM, RXRa partner concentration 90 nM)
Procedure, shortened: as §1

[3] = system: LXRa homodimer (NR concentration 270 nM)
Procedure, shortened: as §1

[4] = system: LXRb:RXRa (NR concentration 270 nM, RXRa partner concentration 90 nM)
Procedure, shortened: as §1

[5] = system: LXRb homodimer (NR concentration 270 nM)
Procedure, shortened: as §1

[6] = system: PPARa:RXRa (NR concentration 270 nM, RXRa partner concentration 90 nM)
Procedure, shortened: as §1

[7] = system: PPARg:RXRa (NR concentration 180 nM, RXRa partner concentration 90 nM)
Procedure, shortened: as §1

[8] = system: PPARg:RXRa 270nM:90nM, anti-RXR (NR concentration 270 nM, RXRa partner concentration 90 nM)
Procedure, shortened: as §1

[9] = system: PPARg:RXRa 30nM:10nM, anti-RXR (NR concentration 30 nM, RXRa partner concentration 10 nM)
Procedure, shortened: as §1

[10] = system: PPARg:RXRa 90nM:30nM, anti-RXR (NR concentration 90 nM, RXRa partner concentration 30 nM)
Procedure, shortened: as §1

[11] = system: PPARg:RXRa DBDmut IVT, anti-RXR (DBD mutation: RXRa K156A/R161A, NR concentration 270 nM, RXRa partner concentration 90 nM)
Procedure, shortened: as §1

[12] = system: PPARg:RXRa IVT, anti-PPARg (NR concentration 270 nM, RXRa partner concentration 90 nM)
Procedure, shortened: as §1

[13] = system: PPARg DBDmut:RXRa IVT, anti-PPARg (DBD mutation: PPARg1 K132A/R137A, NR concentration 270 nM, RXRa partner concentration 90 nM)
Procedure, shortened: as §1

[14] = system: PPARg DBDmut IVT, anti-PPARg (DBD mutation: PPARg1 K132A/R137A, NR concentration 270 nM)
Procedure, shortened: as §1

[15] = system: PPARg homodimer (NR concentration 180 nM)
Procedure, shortened: as §1

[16] = system: PXR:RXRa (NR concentration 270 nM, RXRa partner concentration 90 nM)
Procedure, shortened: as §1

[17] = system: PXR homodimer (NR concentration 270 nM)
Procedure, shortened: as §1

[18] = system: RARa:RXR (NR concentration 270 nM, RXRa partner concentration 90 nM)
Procedure, shortened: as §1

[19] = system: RARa homodimer (NR concentration 270 nM)
Procedure, shortened: as §1

[20] = system: RARb:RXRa (NR concentration 270 nM, RXRa partner concentration 90 nM)
Procedure, shortened: as §1

Sequence | PBM binding z-score [1] | PBM binding z-score [2] | PBM binding z-score [3] | PBM binding z-score [4] | PBM binding z-score [5] | PBM binding z-score [6] | PBM binding z-score [7] | PBM binding z-score [8] | PBM binding z-score [9] | PBM binding z-score [10] | PBM binding z-score [11] | PBM binding z-score [12] | PBM binding z-score [13] | PBM binding z-score [14] | PBM binding z-score [15] | PBM binding z-score [16] | PBM binding z-score [17] | PBM binding z-score [18] | PBM binding z-score [19] | PBM binding z-score [20]
CCTCGGAGGACAGAAGGTCAGCGCTGTCCGCTTT | 1.68 | 2.01 | 0.184 | 1.17 | -0.704 | 2.2 | -0.154 | 1.57 | -0.543 | 0.613 | -0.144 | 0.0652 | -1.29 | -1.5 | 1.24 | 1.96 | -0.497 | 2.76 | 0.504 | 3.68
AATACCGGGTCACTAGGCCAGAGTAGGTACGAAT | 4.09 | 3.51 | 0.369 | 2.69 | 0.134 | 5.09 | 6.97 | 5.93 | 2.96 | 4.9 | 4.09 | 6.04 | 0.988 | 0.334 | 1.7 | 2.32 | -0.108 | 3.37 | 0.616 | 3.47
TCTATTAGTTGATTGGGGCAACCGAAACAGCGGA | 1.22 | 0.791 | 0.363 | 1.23 | 1.1 | 1.17 | 0.235 | 1.91 | 3.65 | 2.85 | 2.23 | 1.52 | 0.999 | 1.72 | 0.142 | 0.811 | 0.783 | 1.14 | 1.31 | 1.03
CATACAGGATCAGCTAGGCCAGAGTAGGGACGGC | -0.21 | -0.464 | 0.0266 | -0.7 | -0.0365 | -0.466 | 0.558 | -0.422 | -0.274 | -0.505 | -0.103 | -0.208 | 0.289 | 0.351 | 0.422 | -0.609 | -0.0917 | -0.441 | 0.241 | -0.093
ACTTACGGGTCAGCGAGGTTATAGCACGCGTATA | 4.94 | 3.87 | 0.399 | 3.41 | 0.42 | 4.9 | 3.94 | 4.15 | 1.13 | 2.59 | 1.92 | 3.48 | 0.822 | 0.254 | 1.62 | 4.18 | 1.12 | 4.25 | 0.477 | 4.09
TCATCTAGGTAATACAGGTGAAAGTCGGCATCTA | 0.88 | 0.831 | 0.409 | 0.796 | 0.445 | 2.05 | 1.29 | 2.5 | 3.85 | 3.22 | 4.07 | 4.08 | 1.3 | 1.36 | 0.913 | 0.275 | 0.512 | 0.694 | 1.29 | 0.575
CCTATTAGTTGACGATAAGGGCAACCGAAGCTCG | 0.29 | 0.114 | -0.102 | 0.152 | 0.201 | 0.204 | 0.482 | 0.0797 | 0.0506 | 0.157 | 0.107 | -0.036 | 0.257 | 0.471 | 1.85 | 0.261 | 0.241 | 0.847 | 1.05 | 1.33
CGTCCAAGGTCAATGCTAGGTCAGTGGAAGCATT | 6.99 | 5.73 | 3.02 | 3.78 | 0.891 | 4.81 | 4.07 | 4.24 | 1.28 | 3.23 | 3.31 | 3.57 | -0.546 | -0.435 | 5.36 | 4.87 | 1.99 | 6.1 | 1.39 | 5.17
CCGAGTAGGTTATGGGGCATTCTGGCAACGGTGA | 0.393 | 0.413 | -0.113 | 0.625 | -0.33 | 2.14 | 3.38 | 4.15 | 2.03 | 3.6 | 3.05 | 3.19 | -0.237 | -1.42 | 1.24 | 0.151 | 0.0972 | 0.523 | 0.262 | 0.978
CGTCATAGTTCAACTAAGGTAACGTAAAGCACGC | 3.55 | 3.63 | 1.02 | 2.13 | 0.806 | 3.13 | 1.66 | 2.25 | 0.562 | 1.56 | 0.114 | 1.07 | 0.48 | 1.14 | 1.81 | 3.86 | 1.23 | 2.73 | 1.04 | 3.59
TCAGACAGGTGAAGGTAGCTCAGGTACGCAGTCG | 0.513 | 0.567 | -0.0814 | 0.434 | -0.218 | 1.02 | 0.481 | 1.75 | 3.33 | 2.65 | 2.37 | 0.501 | 0.112 | 0.071 | 0.349 | 0.216 | -0.0197 | 0.316 | 0.354 | 1.07
CTCGAAACGTCGGTTGAGGTGAGTATACGGATAA | 0.172 | -0.188 | -0.566 | -0.297 | -0.3 | -0.163 | 0.00135 | -0.342 | -0.256 | -0.221 | -0.197 | -0.061 | 0.192 | 0.207 | 0.264 | 0.0163 | -0.284 | 0.752 | -0.037 | 0.205
TCGAGTAGGTGAGGGGCATTCAGAATGGCGTCGA | 0.283 | -0.0871 | -0.49 | 1.21 | 0.881 | 1.47 | 1.99 | 3.31 | 1.98 | 2.63 | 3.64 | 3.75 | -0.208 | 0.0293 | 0.149 | 0.21 | -0.342 | -0.0572 | -0.832 | 0.965
